Screening data (PubChem BioAssay)
In the library only some 4.4% were active in any assay of this set; here they are far more common.
USP1-UAF1 inh: inhibitors of human USP1/UAF1 deubiquitinase; AID 743255; recombinant USP1/UAF1, Ub-Rhodamine cleavage fluorescence; Potency, µM (doses to about 57.1 µM), inactives show at the highest dose activity change, negative = inhibition, usual class: inhibitors; O94782; actives 0.23% (n = 390,000); active = well fitted inhibition curve with a large enough effect; inconclusive = small, poorly fitted or top-dose-only effect; inactive = no such curve, though single readings can be large or run the other way; also: potency is read from the fitted curve at half-maximal effect; % is scaled to controls: 0 for no effect and ±100 for the full control effect; nearly all actives have a fitted effect of over 60% in size
Target sequence (O94782 whole entry, looked up): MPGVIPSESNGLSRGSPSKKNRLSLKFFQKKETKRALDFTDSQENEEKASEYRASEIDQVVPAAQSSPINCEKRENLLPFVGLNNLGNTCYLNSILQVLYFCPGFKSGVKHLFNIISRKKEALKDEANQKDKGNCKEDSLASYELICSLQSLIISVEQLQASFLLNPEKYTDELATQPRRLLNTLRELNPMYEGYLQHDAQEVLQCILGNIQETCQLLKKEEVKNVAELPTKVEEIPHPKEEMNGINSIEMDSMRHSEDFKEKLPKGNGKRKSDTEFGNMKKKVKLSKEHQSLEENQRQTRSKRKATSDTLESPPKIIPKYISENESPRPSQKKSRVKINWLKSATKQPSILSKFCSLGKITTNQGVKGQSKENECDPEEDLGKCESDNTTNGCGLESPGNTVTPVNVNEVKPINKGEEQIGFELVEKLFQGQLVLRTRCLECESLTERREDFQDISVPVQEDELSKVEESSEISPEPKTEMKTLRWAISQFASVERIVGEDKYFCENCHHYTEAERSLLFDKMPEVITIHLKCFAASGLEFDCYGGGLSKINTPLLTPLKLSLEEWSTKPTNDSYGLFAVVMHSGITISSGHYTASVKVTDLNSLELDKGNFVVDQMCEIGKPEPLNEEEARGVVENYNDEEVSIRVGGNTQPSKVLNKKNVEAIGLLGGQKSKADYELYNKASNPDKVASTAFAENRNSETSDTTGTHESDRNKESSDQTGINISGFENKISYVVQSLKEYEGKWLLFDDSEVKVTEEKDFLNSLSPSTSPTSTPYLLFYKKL
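Step one: compound is pinned into 1nM USP1/UAF1 in HEPES pH 7.8 buffer with TCEP. Step two: 15 min room-temperature incubation. Step three: Ub-Rho (150nM final) starts cleavage, tracked by fluorescence over six one-minute reads.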
TRHR PAM: allosterically enhances the human TRH receptor | enhancement, % at 2 µM | TRHR cells, fluo-8 calcium fluorescence, EC20 TRH enhancement | P34981 | actives 0.66% (n = 360,000); in the data active = enhancement above about 30%; also: 0% is about no effect
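TRHR-expressing cells loaded with fluo-8 calcium dye were read kinetically (ex 480/em 530) during compound addition, then stimulated with an EC20 of TRH (10 nM final). Enhancement of the Gq-mediated intracellular calcium response was scored.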
D1 PAM: potentiators of human D1 dopamine receptor; HEK293 TREx D1 cells, calcium flux, dopamine EC20 potentiation; P21728; potentiation, % at 10 µM; actives 0.036% (n = 360,000); in the data active = potentiation above about 30%; also: 0% is about no effect
TRHR ag: activates the human TRH receptor; activation, % at 2 µM; TRHR cells, calcium flux fluo-8, FDSS agonist mode; actives 0.18% (n = 360,000); AID 493084; P34981; also: 0% is about no effect
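Steps: seed TRHR cells overnight; add fluo-8 no-wash Ca dye, RT 30 min–1.5 h; record 10 s baseline; pin-transfer compounds; monitor fluorescence 1 cycle/s for the agonist window. Calcium increases flag candidate agonists.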
D1 ag: activates the human D1 dopamine receptor. P21728. HEK293 T-REx D1 cells, calcium flux, agonist mode. activation, % at 2 µM. actives 1% (n = 360,000). AID 504660; also: 0% is about no effect
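Inducible HEK293 T-REx D1 cells, force-coupled to calcium signalling, were plated at 4000 cells/well with tetracycline and held overnight at 30 C. After no-wash calcium dye loading, compound-evoked calcium rise over 180 s flagged agonists.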
D1 antag: blocks dopamine activation of the human D1 receptor. HEK293 TREx D1 cells, calcium flux, dopamine EC80; stronger effect = lower value. actives 3.2% (n = 360,000). P21728. activity change, negative = inhibition, % at 10 µM. AID 504652; in the data active = activity change below about -30%; also: % is scaled to controls: 0 for no effect and ±100 for the full control effect
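HEK293 T-REx cells expressing inducible, force-coupled D1 receptor; no-wash Ca dye, 30–90 min RT. Cmpd → 180 s read at 1 Hz → EC80 DA → 180 s read.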
Active calls of the source: *; ? = inconclusive; · = not tested or not shown. Rule as the data show it, unless noted: active = activation above about 30%; inactive = the rest.

SMILES | USP1-UAF1 inh | TRHR PAM | D1 PAM | TRHR ag | D1 ag | D1 antag
Cn1c(=O)c2nc(SCC(=O)Nc3ccc(Cl)c(Cl)c3)n(C)c2n(C)c1=O | -14% | -2 | 0 | 0 | -3 | ·
COc1ccc(N(Cc2ccccc2)S(=O)(=O)c2ccc(C)cc2)cc1 | -9% | -5 | -7 | 1 | 15 | -30*
Cc1noc(/C=C/N(C)C)c1S(=O)(=O)N1CCCC(C(=O)NCc2ccccc2Cl)C1 (configuration not stated) | -7% | -2 | -4 | 0 | 2 | -51*
Cc1cc(C)c2c(c1)/C(=N/NS(=O)(=O)c1ccccc1)CCC2 | -13% | -2 | 7 | -1 | 6 | -97*
Nc1nonc1-n1nnc(C(=O)N/N=C/c2ccoc2)c1CSc1ccc(Cl)cc1 | -17% | -13 | -6 | 0 | 0 | -40*
Cc1cc(C)c(S(=O)(=O)Nc2nnc(C)s2)c(C)c1 | -5% | 10 | -2 | 0 | 3 | -34*
Cc1ccccc1Nc1nc(C#N)nc(NC2CCCC2)n1 | · | -4 | -5 | -1 | 3 | -13
Cc1cc(NCc2ccco2)nc2cc(O)ccc12 | -27% | -3 | -5 | 1 | 1 | -6
COc1ccccc1NC(=O)c1ccc(-c2nn(C)c(=O)c3ccccc23)cc1 | -2% | -11 | -6 | -2 | 2 | -27
Cc1cc(C)nc(SCCCNCc2ccc(Br)cc2)n1 | -19% | 0 | -4 | 1 | 36* | -28
CC(=O)N1C=Cc2c(c(C)c3c([nH]c4ccccc43)c2C)C1 | · | -1 | -6 | -2 | 58* | 10
CCCCNC(=O)CCCn1c(=O)c2ccccc2n(CC(=O)Nc2ccccc2OCC)c1=O | -25% | -5 | 1 | 0 | 1 | 10
COc1ccc(CCNC(=O)CCc2c(C)c3cc4c(C)coc4cc3oc2=O)cc1 | 0% | -2 | -1 | 0 | 22 | -51*
S=C(N/N=C/c1ccc(Cl)cc1)N1CCOCC1 | -18% | -9 | -9 | 0 | 1 | -37*
O=C1c2cccc3c([N+](=O)[O-])ccc(c23)C(=O)N1c1ccccn1 | 7% | 4 | -11 | -1 | 4 | -42*
Cc1ccccc1OCCn1c(C)nc2ccccc21 | -3% | -14 | -10 | -2 | 14 | -41*
Cn1c2ccccc2c(=O)c2c(=O)n(C3CCCCC3)c(-c3ccco3)nc21 | 5% | 0 | -9 | 11 | 106* | -3
CCOc1ccc(CNC(=O)c2cccc(NC(=O)C3=C(C)OCCS3)c2)cc1 | -12% | 4 | 3 | 1 | 6 | -7
O=C(Nc1cccc(C(=O)OCc2cc(=O)n3nc(C4CC4)sc3n2)c1)c1ccccc1 | ? | 6 | 0 | -2 | 1 | 17
CCOC(=O)c1ccc(NS(=O)(=O)c2ccc(Cl)nc2)cc1 | · | -8 | -3 | 0 | 1 | -12
Cc1ccc(C2C(C#N)=C(N)Oc3cc(N)ccc32)cc1 (configuration not stated) | -18% | -1 | -2 | 0 | 2 | 2
O=[N+]([O-])c1ccc(COc2ccccc2/C=N/O)cc1 | -19% | -1 | -8 | -1 | 4 | -49*
CC(C)c1ccc(OCc2cc(=O)n3c4c(sc3n2)CCCC4)cc1 | -14% | -5 | 1 | 0 | 1 | 4
Cc1ccc(C)c2sc(N3CCN(C(=O)c4ccc([N+](=O)[O-])o4)CC3)nc12 | -3% | 8 | -1 | 0 | 5 | -6
CCC(=O)N1CCc2cc(S(=O)(=O)CCC(=O)Nc3ccc(Cl)c(C(F)(F)F)c3)ccc21 | -30% | -1 | 6 | 0 | 2 | -2
SMILES | USP1-UAF1 inh | TRHR PAM | D1 PAM | TRHR ag | D1 ag | D1 antag
COc1ccc(CNC(=O)Cn2ncn3nc(-c4cccs4)cc3c2=O)cc1 | -16% | -4 | 4 | 0 | -2 | -18
O=C1NC2=C(C(=O)CCC2)C(c2ccc3ncccc3c2)N1 (configuration not stated) | -8% | 3 | 0 | 0 | 3 | -40*
O=C(CCCCCCCCN1C(=O)c2ccccc2C1=O)N1CCOCC1 | -7% | 0 | -6 | 0 | 9 | -24
CN(CC(=O)Nc1cccc(F)c1)C(=O)c1csc2c1CCCC2 | -16% | 0 | -11 | 0 | 33* | -3
Cc1ccccc1C(=O)NCCc1sc(-c2ccc(Cl)cc2)nc1C | -1% | 2 | -3 | 0 | 2 | -38*
O=[N+]([O-])c1ccccc1C=NNC(=S)NN=Cc1ccccc1[N+](=O)[O-] | -21% | · | · | · | · | ·
COc1ccc(C2C=C(c3ccccc3)Nc3nc(NC(=O)/C=C/c4ccc(Cl)cc4)nn32)cc1 (configuration not stated) | -17% | -5 | 1 | 0 | 1 | -77*
CCN(CCNC(=O)c1ccc(CSc2nc3ccncc3[nH]2)cc1)c1ccccc1 | -6% | 5 | -4 | 0 | 1 | -12
Cc1ccccc1-c1nc(CN2CCC(C(=O)NCCCN3CCCC(C)C3)CC2)c(C)o1 (configuration not stated) | -13% | 0 | -8 | 0 | 1 | -5
COc1ccc(Cn2c(CCC(=O)Nc3cc(OC)c(OC)c(OC)c3)nc3cccnc32)cc1 | ? | 2 | -2 | -2 | 4 | -47*
O=[N+]([O-])c1ccc2nc(-c3ccccc3[N+](=O)[O-])[nH]c2c1 | 6% | -2 | -9 | -1 | 10 | -39*
COc1cccc(-c2nn(-c3ccc(C)cc3)cc2C(=O)N(C)CC(=O)Nc2cccc(F)c2)c1 | -26% | -2 | · | 0 | 11 | -32*
O=C(NC(=S)Nc1ccccc1N1CCCC1)c1ccccc1[N+](=O)[O-] | -14% | -3 | 2 | -1 | 1 | -6
COc1ccc(Cn2ccnc2SCC(=O)NCc2ccccc2)cc1 | -20% | 3 | -6 | 1 | 0 | -6
COc1cccc(N/C(=N/C(=S)Nc2ccc(C)cc2C)Nc2nc(C)cc(C)n2)c1 | -21% | 3 | -4 | 1 | 9 | -61*
Cc1ccccc1Nc1cc(C)c2c(O)cccc2n1 | -28% | 0 | -9 | 1 | 9 | -15
COc1ccc(OCc2cc(C(=O)N3CCC(c4ccccc4)CC3)no2)c(Cl)c1 | -11% | 5 | -5 | -1 | 35* | -3
Cc1nc2cc(NC(=O)CS(=O)(=O)c3ccccc3)ccc2s1 | -7% | 6 | 1 | -1 | 0 | 14
O=C1C=C(N(CCO)Cc2ccccc2)c2ccccc2C1=O | 3.5µM* | 39* | 4 | 0 | 3 | 0
